Assay results reported in ChEMBL document CHEMBL4513146, “CO-ADD screening of Karazin Kharkiv National University (Ukraine) compounds”.
Results with a measured potency or affinity are listed apart.

Legend:
Klebsiella pneumoniae = conditions: Concentration 32 ug.mL-1;; ASSAY_TEST Inhibition of Bacterial Growth; detection method Absorption (OD600); MEDIA CAMHB; plate type 384well; NBS; CORNING #3640; time 18 hr
Candida albicans = conditions: Concentration 32 ug.mL-1; ASSAY_TEST Inhibition of Fungal Growth; detection method Absorption (OD530)
Cryptococcus neoformans = conditions: Concentration 32 ug.mL-1; ASSAY_TEST Inhibition of Fungal Growth; detection method Resazurin; Absorption (OD600-OD570); plate type 384well; NBS; CORNING #3640

Structure (SMILES) | Inhibition (Klebsiella pneumoniae) [%] | Inhibition (Candida albicans) [%] | Inhibition (Cryptococcus neoformans) [%]
O=C(CSc1nnc2c(=O)n(-c3cccc(F)c3)ccn12)N1CCN(c2ccc(F)cc2)CC1 | 10.19 | 2.58 | -3.61
Cc1cc(C)c(NC(=O)Cn2nc3c4cc(-c5ccc(F)cc5)nn4ccn3c2=O)c(C)c1 | 17.22 | 18.72 | -19.36
O=C(CCc1nnc2c3cc(-c4ccc(F)cc4)nn3ccn12)N1CCC(Cc2ccccc2)CC1 | 4.22 | -1.12 | -13.61
CCc1nnc2c(S(=O)(=O)N(Cc3cccc(Cl)c3)c3ccccc3)cccn12 | -7.54 | 2.13 | -7.64
CC(=O)c1ccc(NC(=O)Cn2nc3ccc(-c4ccccc4)nn3c2=O)cc1 | 10.95 | 2.61 | -13.06
CCCCN(CC)c1ccc2nnc(CCc3nc(-c4ccc(OCc5ccccc5)cc4)no3)n2n1 | 10.12 | 5.5 | -16.46
COc1ccc(CNC(=O)CSc2nnc3c4cc(-c5ccc(OC)cc5)nn4ccn23)cc1 | -0.91 | 1.93 | -6.67
CCOc1ccc(-n2ccn3c(SCC(=O)c4ccc(F)cc4)nnc3c2=O)cc1 | 1.88 | 2.02 | -5.27
O=C(CSc1nnc2c(=O)n(-c3ccccc3)ccn12)Nc1ccc2c(c1)OCO2 | 8.73 | 0.46 | -18.26
CCc1ccccc1Sc1nccn2c(=O)n(CC(=O)NCc3cccs3)nc12 | -0.44 | 4.04 | -9.94
O=C(CSc1nnc2c(=O)n(-c3ccc(Br)cc3)ccn12)Nc1cccc(F)c1 | 8.72 | 6.18 | -18.67
COc1ccccc1-n1ccn2c(SCC#N)nnc2c1=O | 22.72 | 4.95 | -18.74
CCOc1ccc(-n2ccn3c(SCc4cccc(C(F)(F)F)c4)nnc3c2=O)cc1 | 0.24 | 0.48 | -7.62
Cc1ccc(NC(=O)CSc2nc3ccccc3n3cnnc23)c(C)c1 | 0.98 | 26.16 | -16.93
COc1ccc(NC(=O)Cn2nc3cc(C)nc(Nc4cc(C)cc(C)c4)n3c2=O)cc1 | 10.21 | 1.22 | -8.99
Cc1ccc(Cn2c(=O)c3ccc(C(=O)NC4CCCC4)cc3n3c(=O)n(CC#N)nc23)cc1 | 8.48 | 2.86 | -4.65

Structure (SMILES) | Inhibition (Klebsiella pneumoniae) [%] | Inhibition (Candida albicans) [%] | Inhibition (Cryptococcus neoformans) [%]
COC(=O)c1ccc(NC(=O)Cn2nc3c4cc(-c5ccc(OC)cc5)nn4ccn3c2=O)cc1 | 9.58 | 0.9 | -33.46
O=C(CSc1nnc2c(=O)n(-c3ccccc3)ccn12)Nc1ccc(Br)cc1F | 1.03 | 2.95 | -12.46
O=c1n(Cc2c(F)cccc2Cl)nc2ccc(-c3ccccc3)nn12 | -0.01 | 8.72 | -10.32
Cc1cccc(C)c1NC(=O)Cn1nc2c3cc(-c4ccc(Cl)cc4)nn3ccn2c1=O | 6.6 | -0.5 | -16.41
CCOc1ccc(-n2ccn3c(SCC(=O)Nc4ccc(Cl)cc4)nnc3c2=O)cc1 | 5.78 | 3.69 | -6.67
CC(C)c1nnc2c(SCC(=O)Nc3ccccc3F)nc3ccccc3n12 | 10.81 | 2.9 | -27.54
CCc1cccc(NC(=O)Cn2c(=O)c3nnc(C(C)C)n3c3ccccc32)c1 | 9.33 | 1.02 | -21.01
O=C(CSc1nnc2c(=O)n(-c3ccc(F)cc3)ccn12)NCC1CCCO1 (stereo not drawn) | 7.61 | 4.29 | -18.42
CCC(Sc1nnc2c(=O)n(-c3ccc(C)c(C)c3)ccn12)C(=O)Nc1cc(OC)ccc1OC (stereo not drawn) | 5.57 | 2.66 | -6.72
N#Cc1cccc(Cn2nc3ccc(S(=O)(=O)N4CCCCCC4)cn3c2=O)c1 | 8.88 | -0.26 | -9.97
CSc1cccc(NC(=O)Cn2nc3c(N4CCCC4)nccn3c2=O)c1 | 1.74 | 3.86 | -5.38
CCc1ccccc1Sc1nccn2c(=O)n(CC(=O)Nc3ccc(OC)cc3)nc12 | 0.32 | 4.23 | -13.58
CC(C)(C)Sc1ccc2nn(CC(=O)Nc3ccccc3Cl)c(=O)n2n1 | 9.71 | 5.29 | -25.66
Cc1ccccc1N1CCN(c2nccn3c(=O)n(CC(=O)NCc4cc(F)cc(F)c4)nc23)CC1 | 4.01 | 0.32 | -4.76
CCc1ccc(N(Cc2ccc(Cl)cc2)S(=O)(=O)c2cccn3c(C)nnc23)cc1 | -1.79 | 3.63 | -5.55
